Screening results: PubChem BioAssay, National Center for Advancing Translational Sciences (NCATS)
The full list was thinned out, with hits kept by preference.
IL1B secr inh: blocks inflammasome-driven IL-1 beta release. actives 4.7% (n = 360,000). activity change, % at 57.5 µM. THP-1 LPS/ATP IL-1B secretion, AlphaLISA, 16 h; stronger effect = lower value; in the data active = activity change below about -50%; inconclusive = mostly about -30% to -49%
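Secreted IL-1B measured by AlphaLISA bead assay after 16 h compound exposure of THP-1 cells; compounds (final up to 57.5 uM) added 1 h before LPS (250 ng/mL) and ATP (1.25 mM) stimulation; lower signal means less secretion.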
DT40 TDP1 no CPT: qHTS for Inhibitors of human tyrosyl-DNA phosphodiesterase 1 (TDP1): qHTS in cells in absence of CPT. AID 686978, 2013. actives 15% (n = 420,000). DT40 Tdp1-/- hTDP1 cells, no CPT, ATP luminescence, 48 h. Potency, µM (doses to about 46.2 µM), for inactives: at the highest dose activity change, negative = growth inhibition, actives largely listed as inhibitors; note: potency is the fitted concentration of half-maximal effect; nearly all actives have a fitted effect of over 55% in size
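Chicken DT40 Tdp1-/- cells complemented with human TDP1, screened without camptothecin (DMSO vehicle only), 400 cells/well. Compounds pin-transferred, cells incubated at 37 °C for at least 48 hr. Growth read as ATP-dependent luminescence (CellTiter-Glo, 30 min at RT).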
DT40 TDP1 CPT: growth inhibition of DT40 Tdp1-/-;hTDP1 cells with camptothecin (screen for TDP1 inhibitors); chicken DT40 Tdp1-/-;hTDP1 cells + 20 nM CPT, ATP luminescence, 48 h; Potency, µM (titrated, usually from 46.2 µM), for inactives: at the top dose activity change, negative = growth inhibition, usual class: inhibitors; actives 12% (n = 420,000); note: potency is the fitted concentration of half-maximal effect; nearly all actives have a fitted effect of over 55% in size
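Chicken DT40 Tdp1-/- cells complemented with human TDP1, 400 cells/well, exposed to compounds plus 20 nM camptothecin for at least 48 h at 37 C; viability read as ATP content by CellTiter-Glo luminescence.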
12-LOX inh: inhibitors of human 12S-lipoxygenase ALOX12. purified 12hLO, xylenol orange hydroperoxide absorbance. Potency, µM (series often up to 108 µM), without a hit: at the highest dose activity change, negative = inhibition, most hits filed as inhibitors. actives 1.1% (n = 580,000); note: potency is the fitted concentration of half-maximal effect
Target sequence (P18054 whole entry, looked up): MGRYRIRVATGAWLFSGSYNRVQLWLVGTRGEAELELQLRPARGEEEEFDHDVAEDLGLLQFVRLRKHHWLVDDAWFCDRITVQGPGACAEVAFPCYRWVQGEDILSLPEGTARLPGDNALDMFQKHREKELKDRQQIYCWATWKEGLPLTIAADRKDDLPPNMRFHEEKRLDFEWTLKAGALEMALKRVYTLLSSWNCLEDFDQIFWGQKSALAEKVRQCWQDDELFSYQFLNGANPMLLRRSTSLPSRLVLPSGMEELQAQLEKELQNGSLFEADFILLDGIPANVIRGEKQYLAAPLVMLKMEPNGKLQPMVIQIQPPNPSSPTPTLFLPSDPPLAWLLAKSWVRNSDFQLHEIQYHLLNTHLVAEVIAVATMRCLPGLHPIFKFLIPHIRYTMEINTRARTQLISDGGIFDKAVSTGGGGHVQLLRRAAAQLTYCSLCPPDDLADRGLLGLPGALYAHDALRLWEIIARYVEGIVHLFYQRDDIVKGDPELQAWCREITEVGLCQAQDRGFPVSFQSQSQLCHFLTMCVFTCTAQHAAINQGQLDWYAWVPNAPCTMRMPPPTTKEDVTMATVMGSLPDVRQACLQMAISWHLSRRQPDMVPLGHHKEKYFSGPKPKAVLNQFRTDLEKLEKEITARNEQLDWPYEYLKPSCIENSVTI
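Hydroperoxide product was detected by ferrous iron/xylenol orange as the 573 to 405 nm absorbance ratio. Arachidonic acid at 40 uM (final) was turned over for 30 min at room temperature by 150 nM human 12hLO, pH 7.0 Hepes buffer, after 15 min compound preincubation.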
HT1080 IDH1KD tx: toxicity to HT-1080 IDH1 knockdown cells (counter line); HT-1080 IDH1 knockdown viability, ATP luminescence, 48 h; Potency, µM (top dose mostly 46.1 µM), for inactives: at the top dose activity, negative = toxicity, actives largely listed as cytotoxic; actives 2% (n = 360,000);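 note: potency is the fitted concentration of half-maximal effect; 0% = DMSO wells and -100% = cell-free medium wells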
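CellTiter-Glo luminescence after 48 h compound exposure at 37 degrees C of IDH1-knockdown HT-1080 cells in 5% FBS RPMI. %Activity scaled between DMSO wells and cell-free media wells, with curves fitted and assigned curve classes.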
HT1080-NT tox: kills 2HG-producing HT-1080-NT fibrosarcoma cells. actives 1.6% (n = 360,000). HT-1080-NT fibrosarcoma viability, CellTiter-Glo ATP luminescence, 48 h. Potency, µM (top dose mostly 46.1 µM), for inactives: at the top dose activity, negative = less viability, most hits filed as cytotoxic;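 note: NT is the 2HG producing partner of a matched IDH1 knockdown line; potency is the fitted concentration of half-maximal effect; 0% = DMSO-treated cells and -100% = media-only wells without cells; nearly all actives have a fitted effect of over 55% in size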
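750 cells/well, RPMI + 5% FBS; 2 h settle, compound pin-transfer, 48 h at 37 degrees C. CellTiter-Glo 10 min RT, luminescence. Normalized to DMSO and media-only wells.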
* = called active by the depositor; ? = inconclusive; . = not tested or not shown; [ ] = another dose, or the depositor's remark. Unless noted, calls come from the whole dose curve; as a rule, active = well fitted curve in the direction sought with a large enough effect; inconclusive = small, poorly fitted or top-dose-only effect, or another doubt; inactive = no such curve, though single readings can be large; an effect the other way counts as inactive or inconclusive. Unless noted, % is set by controls: 0 for no effect and ±100 for the full control effect.

SMILES	IL1B secr inh	DT40 TDP1 no CPT	DT40 TDP1 CPT	12-LOX inh	HT1080 IDH1KD tx	HT1080-NT tox
COc1ccccc1-c1nn2c(-c3cc(-c4ccccc4)n[nH]3)nnc2s1	.	4.5µM*	6.3µM*	.	.	.
Cc1cc(OCC(=O)Nc2ccc(CN3CCOCC3)cc2)ccc1Cl	-51*	?	-74%	11%	-9%	-3%
O=C(CCl)N1CCN(S(=O)(=O)c2ccc3c(c2)CCC3)CC1	-67*	0.65µM*	2.3µM*	19%	?	?
Cn1nc(C2CCNCC2)n(-c2ccccc2)c1=O	.	.	.	11%	.	.
Cn1c(=O)c([N+](=O)[O-])c(NCC(O)c2ccccc2)c2ccccc21 (configuration not stated)	17	18µM*	?	-14%	2%	-1%
Cn1nc2n(c1=O)CCC(NC(=O)NCc1ccco1)CC2 (configuration not stated)	.	.	.	19%	.	.
[O-]/C(=C(\C(=S)Nc1cccc2ccccc12)[n+]1ccccc1)c1ccc2c(c1)OCCO2	26	-16%	?	?	-20%	?
Cc1ccc(S(=O)(=O)N2CCCC(C(=O)N3CCN(c4ccccc4)CC3)C2)cc1 (configuration not stated)	0	18µM*	18µM*	?	10%	13%
Cc1[nH]n(C(N)=S)c(=O)c1N=Nc1cccc([N+](=O)[O-])c1C	-4	?	-5%	.	2%	1%
COc1cc(-c2c(NC(=O)CC(C)C)oc3c(C)cccc3c2=O)cc(OC)c1OC	.	.	.	-31%	.	.
Brc1ccc[n+](CCC2CCCCC2)c1	.	10µM*	?	.	.	.
O=C(C1CCCN(c2ncnc3c2nc2n3CCCCC2)C1)N1CCN(c2ccccc2F)CC1 (configuration not stated)	-6	9.2µM*	?	14%	14%	12%
CN(C)C(=O)/C(=C/c1ccc(-c2cccc([N+](=O)[O-])c2)o1)NC(=O)c1ccccc1	?	?	?	25%	-28%	-22%
Cc1ccc(CN2C(=O)CSCC2(C)C(=O)NCc2ccccc2)cc1 (configuration not stated)	-10	?	21µM*	1%	12%	14%
Cn1c(=O)c2[nH]c(NN=Cc3cccc(Br)c3)nc2n(C)c1=O	-20	15µM*	23µM*	-2%	-9%	-11%
CCC(=O)Nc1cccc(-n2nnnc2SCC(=O)c2ccc(C)c(C)c2)c1	-92*	?	?	0%	?	-8%
CC(C)(C)OC(=O)N1CCC(NC(=O)c2[nH]cnc2C(=O)Nc2ccccc2)CC1	-4	?	?	0%	5%	11%
Nc1nnnn1CC(=O)N/N=C/c1cc([N+](=O)[O-])ccc1Cl	6	10µM*	15µM*	-5%	1%	-12%
COc1cccc(CNC(=O)[C@@]23CCCC[C@H]2N(CCC(C)C)C(=O)CC3)c1OC	.	.	.	52%	.	.
Cc1cc2c(cc1C)CSC(c1c(O)ccc3ccccc13)SC2	-78*	?	?	-32%	?	23µM*
O=C(NCc1ccc(F)cc1)Nc1c(NC2CCCC2)c2ccccc2oc1=O	.	.	.	-5%	.	.
Cc1cccc(C(=O)NCC(c2cccs2)c2c[nH]c3ccccc23)n1 (configuration not stated)	.	.	.	-5%	.	.
C[S+](=O)([O-])CCn1ncc2cc(OCc3cccc(-c4ccccc4F)c3)ccc21	.	.	.	4%[176 µM]	.	.
COc1ccc(-c2nnc(SCC(=O)NC3CCCCC3)n2N)cc1	28	-5%	-1%	-1%	10%	0%
CC(=O)Nc1cccc(NC(=O)c2nn(Cc3ccccc3)c(=O)c3ccccc23)c1	.	.	.	9%	.	.
SMILES	IL1B secr inh	DT40 TDP1 no CPT	DT40 TDP1 CPT	12-LOX inh	HT1080 IDH1KD tx	HT1080-NT tox
Cc1ccc(-n2c(=O)c3ccc(C(=O)NCc4ccccc4Cl)cc3n(CC(=O)Nc3ccc(C)cc3C)c2=O)cc1	.	?	?	-26%	.	.
O=[N+]([O-])c1ccc(N/N=C2/CCCCC2c2ccccn2)cc1 (configuration not stated)	-14	-25%	-27%	?	0.92µM*	14%
O=C(NC1CC1)c1nc(-c2ccc(F)cc2)c2cnccn12	.	.	.	8%[176 µM]	.	.
CCN(CC)c1cc2c(cc1F)c(=O)c(S(=O)(=O)c1ccc(OC)cc1)cn2CC	.	15µM*	16µM*	-9%	.	.
COc1ccc(-n2nc([N+](=O)[O-])c(=NC3CCN(Cc4ccccc4)CC3)n2O)cc1	-5	15µM*	16µM*	-19%	-8%	-10%
CC(C)(C)c1ccc(C(CNC(=O)c2cc3ccccc3oc2=O)N2CCCC2)cc1 (configuration not stated)	.	.	.	1%	.	.
COc1ccc(N2CCN(C(CNC(=O)OCc3ccccc3)c3ccco3)CC2)cc1 (configuration not stated)	-76*	?	?	-13%	-15%	-6%
CCOC(=O)c1sc2nccc(N(C)C)c2c1N=CNOCc1c(F)cccc1Cl	-3	23µM*	?	?	-24%	-25%
CCC1CCCCN1CCCNC(=O)CSc1nc2nc(C)c(Cc3ccc(C)cc3)c(C)n2n1 (configuration not stated)	?	?	23µM*	17%	?	?
COC(=O)CSc1nc(N)c2c3c(sc2n1)CCCC3C (configuration not stated)	.	.	.	11%	.	.
CC(C)C(=O)N1CCCC1(C)C(=O)NCc1ccccn1 (configuration not stated)	49	31%	-18%	4%	29%	2%
CCN(CCO)C(=O)Cc1nc(-c2ccccc2)oc1C	.	.	.	-6%	.	.
Cc1nnc(SCC(=O)Nc2cccc(S(=O)(=O)N3CCCC3)c2)n1C1CC1	-6	29µM*	-14%	-6%	5%	10%
COC[C@@H]1CN(C(=O)c2ccc(OC)cc2OC)C[C@H]1c1ccccn1	.	.	.	33%	.	.
CC(=O)Nc1ccccc1OCC(=O)NC(C)c1ccc(F)cc1 (configuration not stated)	-9	?	13µM*	-3%	-19%	4%
O=C(Nc1cccc(F)c1)N[C@@H]1C=C(C(=O)N[C@H]2CCCNC2=O)C[C@@H](O)[C@@H]1O	.	.	.	34%[176 µM]	.	.
CCCN(CCC)S(=O)(=O)c1ccc(C(=O)Nc2nnc(-c3cccc(OC)c3)o2)cc1	44	5.2µM*	5.8µM*	31%	?	?
